Screening results deposited in PubChem BioAssay by The Scripps Research Institute Molecular Screening Center.
Rows were chosen to be rich in hits. Some 0.9% of all compounds tested hit in one or more screens of this group.
SRC3 TRFRET art: flags TR-FRET format artefacts in PPARgamma SRC-3 recruitment agonist screen; TR-FRET artefact counter-screen, PPARgamma/SRC-3 format; stronger effect = higher value; TR-FRET ratio at 8 µM; 99,000 tested, 0.39% active; AID 1048
PPARg SRC2 recr: PPARgamma-driven SRC-2 recruitment agonism. activation, % at 8 µM. PPARgamma LBD-SRC-2 recruitment, biochemical. 200,000 tested, 0.34% active. P37231; in the data active means activation above about 22%
Target sequence (P37231 whole entry, looked up, the tested form may be a part): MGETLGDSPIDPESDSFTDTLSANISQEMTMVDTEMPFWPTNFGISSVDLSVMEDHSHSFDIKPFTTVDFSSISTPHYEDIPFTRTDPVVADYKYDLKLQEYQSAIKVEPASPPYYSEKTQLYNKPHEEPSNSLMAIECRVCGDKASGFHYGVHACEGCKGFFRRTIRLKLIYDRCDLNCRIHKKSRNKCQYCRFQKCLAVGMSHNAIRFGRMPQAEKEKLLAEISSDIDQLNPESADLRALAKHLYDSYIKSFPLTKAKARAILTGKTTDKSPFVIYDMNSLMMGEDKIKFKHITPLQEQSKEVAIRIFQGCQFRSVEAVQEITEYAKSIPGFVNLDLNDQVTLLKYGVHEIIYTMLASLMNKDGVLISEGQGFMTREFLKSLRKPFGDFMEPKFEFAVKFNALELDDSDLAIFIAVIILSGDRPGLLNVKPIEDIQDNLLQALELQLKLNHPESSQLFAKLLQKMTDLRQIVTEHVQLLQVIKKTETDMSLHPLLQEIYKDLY
PPARg SRC1 recr: agonists of human PPARgamma SRC-1 coactivator recruitment | 200,000 tested, 0.41% active | P37231 | activation, % at 8 µM | AID 631 | PPARgamma-SRC-1 coactivator recruitment biochemical assay; in the data active means activation above about 19%
PPARg SRC-3 ag: agonists of human PPARgamma SRC-3 coactivator recruitment. P37231. biochemical PPARgamma/SRC-3 coactivator recruitment assay. activation, % at 8 µM. 200,000 tested, 0.26% active. AID 731; in the data active means activation above about 23%
TR-FRET SRC-2 ct: TR-FRET artefact, counter-screen to PPARgamma/SRC-2 agonist assay; 200,000 tested, 0.4% active; stronger effect = higher value; AID 1049; TR-FRET ratio at 8 µM
SRC1 TRFRET art: TR-FRET artefact, counter-screen to PPARgamma/SRC-1 agonist assay; TR-FRET ratio at 8 µM; TR-FRET detection artefact counter-screen, emission ratio; stronger effect = higher value; 99,000 tested, 0.34% active; in the data active means TR-FRET ratio above about 2300
Numbers stand for hits; – = inactive; · = no result given. Unless noted, no stated cut-off is given here; in the data, active means TR-FRET ratio above about 2000; inactive means the rest.

SMILES | SRC3 TRFRET art | PPARg SRC2 recr | PPARg SRC1 recr | PPARg SRC-3 ag | TR-FRET SRC-2 ct | SRC1 TRFRET art
COC(=O)c1ccccc1NC(=O)Cc1nc(-c2ccccc2)sc1-c1ccc(C)cc1 | 2243 | – | – | – | – | –
Cc1ccc(S(=O)(=O)NCCn2c(C)cc3ccccc32)cc1 | · | – | – | – | 2803 | ·
O=C(CSc1nnc(-c2ccco2)n1-c1ccccc1)N1CCc2ccccc21 | · | – | – | – | – | ·
CCc1ccc(N(C(=O)c2csnn2)C(C(=O)NC(C)(C)C)c2cccnc2)cc1 (configuration not stated) | – | 23 | – | – | 2266 | –
Cc1ccc(CNC(=O)CSc2c3c(nc4ccc(Cl)cc24)CCCC3)o1 | · | – | – | – | – | ·
O=C1c2ccccc2C(=O)C1c1ccc(O)cc1 | – | – | 21 | – | – | –
Cc1ccc(S(=O)(=O)N2CCCC(C(=O)N(Cc3cccs3)C3CC3)C2)cc1 (configuration not stated) | – | – | – | – | 2180 | –
CCCCSc1nnc([C@H](C)NC(=O)OC(C)(C)C)o1 | · | 38.8 | – | – | 2298 | ·
CC(C)c1ccc(OCC(=O)NC(=S)Nc2ccc3c4c(cccc24)CC3)cc1 | · | – | 22 | – | – | ·
CCOC(=O)C1=C(C)Nc2ccccc2N=C1NC(=O)c1cccc(S(=O)(=O)N(C)C)c1 | · | – | – | – | – | ·
O=C(COC(=O)c1ccccc1C(=O)c1ccccc1)NCCc1ccccc1 | – | – | 20.9 | – | – | –
COc1cccc(NC(=O)Nc2nccc(C)n2)c1 | – | – | – | – | – | –
COc1ccc(CCNC(=O)c2cccnc2SC)cc1 | – | – | – | – | – | –
COc1ccc(-n2nnnc2SCC(=O)c2cc3ccccc3o2)cc1 | · | – | – | – | 2072 | ·
N#Cc1c(-c2ccccc2)cc(-c2ccccc2)nc1SCc1nnc(-c2ccccc2)o1 | · | – | 86 | – | – | ·
CN(C)/C=C/C(=O)c1ccc(Cl)c([N+](=O)[O-])c1 | – | – | – | – | – | –
O=C(COC(=O)CCc1ccc(S(=O)(=O)N2CCOCC2)cc1)NCc1ccc(Cl)cc1 | – | – | – | – | – | –
COc1ccc(/C(O)=C2\C(=O)C(=O)N(c3cc(C)on3)C2c2cccc(OC)c2OC)cc1C (configuration not stated) | · | – | – | – | 2062 | ·
Cc1cccc(N2CCN(C(=O)c3cc(C)oc3C)CC2C)c1 (configuration not stated) | – | – | – | – | – | 2332
Cc1ccc(NC(=O)CCn2nc([N+](=O)[O-])cc2C)nc1 | – | – | – | – | – | –
COc1cc(OC)c(CNC2CCCCCC2)cc1Br | – | – | – | – | – | –
N/C(Cc1ccccc1)=N\OC(=O)c1cccc2ccccc12 | – | – | – | – | – | –
Cc1sc(NC(=O)Cc2ccc3c(c2)OCO3)nc1-c1ccc2c(c1)CCN2C(=O)c1ccccc1F | – | – | – | – | – | –
CCc1nc2ccc(C(=O)Nc3nnc(C)s3)cc2nc1CC | – | – | 478 | – | – | 6131
O=C(COc1ccc2ccccc2c1)NNC(=O)Cc1ccccc1 | – | – | 65.3 | – | – | 2551
SMILES | SRC3 TRFRET art | PPARg SRC2 recr | PPARg SRC1 recr | PPARg SRC-3 ag | TR-FRET SRC-2 ct | SRC1 TRFRET art
CC(C)C(Sc1nc(-c2ccccc2)cc(-c2ccccc2)c1C#N)C(=O)O (configuration not stated) | – | – | – | – | – | –
COc1ccc(C(=O)NC(NC(=O)c2ccc(OC)c(OC)c2)c2ccccc2F)cc1OC | – | – | – | – | – | –
Cc1c(Cl)cccc1NC(=O)CCCn1nc([N+](=O)[O-])cc1C | – | – | – | – | 2111 | –
CSc1nsc(/C=C/Nc2ccc(C(=O)O)cc2)c1C#N | 2133 | – | – | – | 2141 | 2461
CC(C)(C)c1nnc(NC(=O)CN2C(=O)C3C4C=CC(C4)C3C2=O)s1 (configuration not stated) | · | – | – | 36 | – | ·
OCC[C@@H]1C[C@@H](O)[C@H](O)[C@]2(CCCCO2)O1 | – | – | – | – | – | –
CCN(CC)c1ccc(NC(=O)c2ccccc2F)cc1S(=O)(=O)Nc1ccccc1OC | 2056 | – | – | – | – | –
Cc1cccc(C(=O)n2cnnc2N)c1 | – | – | – | – | – | –
COC(=O)c1[nH]c2cc(OC)c(OC)cc2c1NC(=O)Oc1ccccc1 | · | – | – | 28.1 | – | ·
COc1cnn(-c2ccccc2)c(=O)c1SCc1ccc(Cl)c(Cl)c1 | · | – | – | – | – | ·
Cc1ccccc1-n1cnnc1SCC(=O)Nc1cccnc1Cl | – | – | – | – | – | –
Cc1ccc(/C=C2\SC(N)=NC2=O)s1 | – | 24.0 | – | – | – | –
COc1ccc(C2(O)CCN(CC(=O)Nc3nccs3)CC2)c(OC)c1 | · | – | – | – | 1972 | ·
COc1ccc(C(=O)NC2(C(F)(F)F)C(=O)N(Cc3ccco3)C3=C2C(=O)CC(C)(C)C3)cc1OC (configuration not stated) | · | – | – | – | – | ·
Cc1cc(C)c(C(=O)CSc2nnc(-c3ccccc3Br)o2)cc1C | · | – | 26.9 | – | – | ·
Oc1ccc(-c2nc3c4c(ncn3n2)-c2ccccc2CC42CCCC2)cc1 | – | – | – | – | – | –
CC1CCN(C2=NC(=O)/C(=C/c3cn(-c4ccccc4)nc3-c3cccc(S(=O)(=O)N(C)C)c3)S2)CC1 | · | – | – | – | – | ·
COc1ccc(C2(C)NC(=O)N(CC(=O)Nc3ccc(-c4nc5ccc(C)cc5s4)cc3)C2=O)cc1 (configuration not stated) | 2403 | – | – | – | – | 2469
CCOC(=O)C1=C(C)OC(N)=C(C#N)C1c1cc2ccccc2nc1N1CCCCC1 (configuration not stated) | · | – | – | 26 | – | ·
Cc1ccc(-n2ncc3c(NNC(=O)Cc4ccccc4)ncnc32)cc1 | – | – | – | – | – | –
NS(=O)(=O)c1ccc(CCn2c(=S)[nH]c3ccc(F)cc3c2=O)cc1 | – | – | – | – | – | –
NC(N)=Nc1nc(CSCC/C(N)=N/S(N)(=O)=O)cs1 | – | – | 21.6 | – | – | –
COC(=O)CSc1nc2cc3c(cc2cc1C#N)OCO3 | · | – | 81 | – | – | ·
Cc1sc(NC(=S)NC(=O)c2ccco2)c(C#N)c1C | – | – | – | – | – | –
Cc1c(C(=O)Nc2ccc(-n3cnnn3)cc2)oc2ccccc12 | · | – | – | – | 1999 | ·
Cc1ccc(C)c(SCC(=O)NCc2ccco2)c1 | · | – | – | – | – | ·
O=C(CSCC(=O)N1CCCCC1)Nc1nc(-c2ccccc2)c(-c2ccccc2)s1 | 2244 | – | – | – | – | –
O=C(Nn1c(O)c(C=C2N=c3ccccc3=N2)sc1=S)c1ccc(Cl)cc1 | · | – | – | – | – | ·
